Source: PubChem BioAssay AID1159580 (chemical genetic matrix, 2015)
The whole screen tested about 5,500 compounds, of which about 2,000 (36%) were called active. Inconclusive results (about 18%) are left out. No stated cut-off is given here; in the data, active means normalized growth mostly below about 0.91 (no sharp cut-off); inconclusive means no clear call, values can overlap the other calls; inactive means mostly above about 0.92. The list shows a part of the results.

Assay: chemical genetic growth profiling, strain panel (AID 1159580);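 further: tested at 20 µM; growth read once vehicle control cultures reached saturation at 30 °C; 1 = growth at the plate median or of vehicle wells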
Conditions: growth OD
[1] = S. cerevisiae deletion strains, locus YHR030C, strain SLT2, stronger effect = lower value

Measured: normalized growth

CCC(COC(=O)c1cc(OC)c(OC)c(OC)c1)(c1ccccc1)N(C)C (configuration not stated)
inactive: S. cerevisiae deletion strains, locus YAL021C, strain ccr4, stronger effect = lower value 0.969 | S. cerevisiae deletion strains, locus YAL026C, strain drs2, stronger effect = lower value 0.994 | S. cerevisiae deletion strains, locus YAL030W, strain snc1, stronger effect = lower value 0.985 | S. cerevisiae deletion strains, locus YBL061C, strain skt5, stronger effect = lower value 0.993 | S. cerevisiae deletion strains, locus YBR009C, strain hhf1, stronger effect = lower value 1.01 | S. cerevisiae deletion strains, locus YBR023C, strain chs3, stronger effect = lower value 0.98 | S. cerevisiae deletion strains, locus YBR171W, strain sec66, stronger effect = lower value 0.961 | S. cerevisiae deletion strains, locus YBR231C, strain swc5, stronger effect = lower value 0.985 | S. cerevisiae deletion strains, locus YBR279W, strain paf1, stronger effect = lower value 0.975 | S. cerevisiae deletion strains, locus YCL011C, strain gbp2, stronger effect = lower value 0.969 | S. cerevisiae deletion strains, locus YCL016C, strain dcc1, stronger effect = lower value 0.99 | S. cerevisiae deletion strains, locus YCL061C, strain MRC1, stronger effect = lower value 0.987 | S. cerevisiae deletion strains, locus YCL069W, strain vba3, stronger effect = lower value 0.988 | S. cerevisiae deletion strains, locus YCR088W, strain abp1, stronger effect = lower value 0.979 | S. cerevisiae deletion strains, locus YDL005C, strain med2, stronger effect = lower value 0.977 | S. cerevisiae deletion strains, locus YDL040C, strain nat1, stronger effect = lower value 0.978 | S. cerevisiae deletion strains, locus YDR001C, strain nth1, stronger effect = lower value 0.974 | S. cerevisiae deletion strains, locus YDR069C, strain doa4, stronger effect = lower value 0.992 | S. cerevisiae deletion strains, locus YDR137W, strain rgp1, stronger effect = lower value 0.925 | S. cerevisiae deletion strains, locus YDR159W, strain sac3, stronger effect = lower value 0.986 | S. cerevisiae deletion strains, locus YDR195W, strain ref2 0.984 | S. cerevisiae deletion strains, locus YDR297W, strain sur2, stronger effect = lower value 0.971 | S. cerevisiae deletion strains, locus YDR334W, strain swr1, stronger effect = lower value 0.938 | S. cerevisiae deletion strains, locus YDR335W, strain msn5, stronger effect = lower value 0.969 | S. cerevisiae deletion strains, locus YDR392W, strain spt3, stronger effect = lower value 0.753 | S. cerevisiae deletion strains, locus YEL003W, strain gim4, stronger effect = lower value 0.967 | S. cerevisiae deletion strains, locus YEL037C, strain rad23, stronger effect = lower value 0.983 | S. cerevisiae deletion strains, locus YEL061C, strain CIN8 (second series), stronger effect = lower value 0.985 | S. cerevisiae deletion strains, locus YER015W, strain faa2, stronger effect = lower value 0.986 | S. cerevisiae deletion strains, locus YER016W, strain bim1, stronger effect = lower value 0.983 | S. cerevisiae deletion strains, locus YER111C, strain swi4, stronger effect = lower value 0.983 | S. cerevisiae deletion strains, locus YER155C, strain BEM2 (second series), stronger effect = lower value 0.97 | S. cerevisiae deletion strains, locus YFR010W, strain ubp6, stronger effect = lower value 0.984 | S. cerevisiae deletion strains, locus YGL167C, strain pmr1, stronger effect = lower value 0.976 | S. cerevisiae deletion strains, locus YGL173C, strain kem1, stronger effect = lower value 0.985 | S. cerevisiae deletion strains, locus YGL227W, strain vid30, stronger effect = lower value 0.99 | S. cerevisiae deletion strains, locus YGL240W, strain doc1, stronger effect = lower value 0.972 | S. cerevisiae deletion strains, locus YGL253W, strain hxk2, stronger effect = lower value 0.994 | S. cerevisiae deletion strains, locus YHR013C, strain ard1, stronger effect = lower value 0.937 | S. cerevisiae deletion strains, locus YHR027C, strain rpn1, stronger effect = lower value 0.969 | [1] 0.976 | S. cerevisiae deletion strains, locus YHR079C, strain IRE1, stronger effect = lower value 0.985 | S. cerevisiae deletion strains, locus YHR142W, strain chs7, stronger effect = lower value 0.952 | S. cerevisiae deletion strains, locus YJL092W, strain hpr5, stronger effect = lower value 0.973 | S. cerevisiae deletion strains, locus YJL095W, strain BCK1 (second series), stronger effect = lower value 0.981 | S. cerevisiae deletion strains, locus YJL095W, strain BCK1, stronger effect = lower value 0.98 | S. cerevisiae deletion strains, locus YJL115W, strain asf1, stronger effect = lower value 0.957 | S. cerevisiae deletion strains, locus YJL129C, strain trk1, stronger effect = lower value 0.938 | S. cerevisiae deletion strains, locus YJL154C, strain vps35, stronger effect = lower value 0.979 | S. cerevisiae deletion strains, locus YJL164C, strain tpk1, stronger effect = lower value 0.966 | S. cerevisiae deletion strains, locus YJL166W, strain qcr8, stronger effect = lower value 0.969 | S. cerevisiae deletion strains, locus YJL187C, strain SWE1, stronger effect = lower value 0.988 | S. cerevisiae deletion strains, locus YJR066W, strain TOR1, stronger effect = lower value 0.924 | S. cerevisiae deletion strains, locus YKL160W, strain elf1, stronger effect = lower value 0.959 | S. cerevisiae deletion strains, locus YKR026C, strain gcn3, stronger effect = lower value 0.983 | S. cerevisiae deletion strains, locus YKR091W, strain srl3, stronger effect = lower value 0.976 | S. cerevisiae deletion strains, locus YLL001W, strain dnm1, stronger effect = lower value 0.985 | S. cerevisiae deletion strains, locus YLL026W, stronger effect = lower value 0.975 | S. cerevisiae deletion strains, locus YLL041C, strain sdh2, stronger effect = lower value 0.964 | S. cerevisiae deletion strains, locus YLR027C, strain aat2, stronger effect = lower value 0.974 | S. cerevisiae deletion strains, locus YLR113W, strain HOG1, stronger effect = lower value 0.995 | S. cerevisiae deletion strains, locus YLR221C, strain rsa3, stronger effect = lower value 0.951 | S. cerevisiae deletion strains, locus YLR258W, strain gsy2, stronger effect = lower value 0.991 | S. cerevisiae deletion strains, locus YLR262C, strain YPT6 (second series), stronger effect = lower value 0.933 | S. cerevisiae deletion strains, locus YLR320W, strain mms22, stronger effect = lower value 0.942 | S. cerevisiae deletion strains, locus YLR342W, strain FKS1, stronger effect = lower value 0.983 | S. cerevisiae deletion strains, locus YLR357W, strain rsc2, stronger effect = lower value 0.966 | S. cerevisiae deletion strains, locus YLR370C, strain arc18, stronger effect = lower value 0.997 | S. cerevisiae deletion strains, locus YLR384C, strain iki3, stronger effect = lower value 0.976 | S. cerevisiae deletion strains, locus YML120C, strain ndi1, stronger effect = lower value 0.957 | S. cerevisiae deletion strains, locus YMR058W, strain fet3, stronger effect = lower value 0.979 | S. cerevisiae deletion strains, locus YMR125W, strain sto1, stronger effect = lower value 0.97 | S. cerevisiae deletion strains, locus YMR129W, stronger effect = lower value 0.978 | S. cerevisiae deletion strains, locus YMR205C, strain PFK2, stronger effect = lower value 1.02 | S. cerevisiae deletion strains, locus YMR231W, strain pep5, stronger effect = lower value 0.999 | S. cerevisiae deletion strains, locus YNL071W, strain lat1, stronger effect = lower value 0.921 | S. cerevisiae deletion strains, locus YNL183C, strain NPR1, stronger effect = lower value 0.939 | S. cerevisiae deletion strains, locus YNL209W, strain ssb2, stronger effect = lower value 0.98 | S. cerevisiae deletion strains, locus YNL248C, strain rpa49, stronger effect = lower value 0.945 | S. cerevisiae deletion strains, locus YNL322C, strain KRE1 (second series), stronger effect = lower value 0.972 | S. cerevisiae deletion strains, locus YNR049C, strain mso1, stronger effect = lower value 0.973 | S. cerevisiae deletion strains, locus YOR001W, strain rrp6, stronger effect = lower value 0.913 | S. cerevisiae deletion strains, locus YOR070C, strain gyp1, stronger effect = lower value 0.978 | S. cerevisiae deletion strains, locus YOR080W, strain dia2, stronger effect = lower value 0.977 | S. cerevisiae deletion strains, locus YOR083W, strain WHI5, stronger effect = lower value 0.952 | S. cerevisiae deletion strains, locus YOR106W, strain vam3, stronger effect = lower value 0.957 | S. cerevisiae deletion strains, locus YOR231W, strain MKK1, stronger effect = lower value 0.988 | S. cerevisiae deletion strains, locus YOR265W, strain rbl2, stronger effect = lower value 0.976 | S. cerevisiae deletion strains, locus YOR270C, strain vph1, stronger effect = lower value 0.955 | S. cerevisiae deletion strains, locus YOR290C, strain snf2, stronger effect = lower value 0.925 | S. cerevisiae deletion strains, locus YPL051W, strain arl3, stronger effect = lower value 0.954 | S. cerevisiae deletion strains, locus YPL078C, strain atp4, stronger effect = lower value 0.946 | S. cerevisiae deletion strains, locus YPL106C, strain sse1, stronger effect = lower value 0.941 | S. cerevisiae deletion strains, locus YPL240C, strain hsp82, stronger effect = lower value 0.961 | S. cerevisiae deletion strains, locus YPL256C, strain CLN2, stronger effect = lower value 0.966

COC(=O)c1cc(OC)c(OC)cc1NS(=O)(=O)c1ccc(C)cc1
inactive: S. cerevisiae deletion strains, locus YAL013W, strain DEP1, stronger effect = lower value 1.01 | S. cerevisiae deletion strains, locus YBR229C, strain ROT2, stronger effect = lower value 0.996 | S. cerevisiae deletion strains, locus YDL101C, strain DUN1, stronger effect = lower value 0.994 | S. cerevisiae deletion strains, locus YDR150W, strain NUM1, stronger effect = lower value 0.933 | S. cerevisiae deletion strains, locus YEL061C, strain CIN8, stronger effect = lower value 1.01 | S. cerevisiae deletion strains, locus YGR078C, strain PAC10, stronger effect = lower value 0.989 | [1] 0.959 | S. cerevisiae deletion strains, locus YHR087W, strain rtc3, stronger effect = lower value 1 | S. cerevisiae deletion strains, locus YJR043C, strain POL32, stronger effect = lower value 0.985 | S. cerevisiae deletion strains, locus YJR075W, strain HOC1, stronger effect = lower value 0.991 | S. cerevisiae deletion strains, locus YKL190W, strain CNB1, stronger effect = lower value 1 | S. cerevisiae deletion strains, locus YLR039C, strain RIC1, stronger effect = lower value 0.961 | S. cerevisiae deletion strains, locus YLR058C, strain SHM2 (second series), stronger effect = lower value 1.01 | S. cerevisiae deletion strains, locus YLR085C, strain ARP6, stronger effect = lower value 1.03 | S. cerevisiae deletion strains, locus YLR262C, strain YPT6, stronger effect = lower value 0.891 | S. cerevisiae deletion strains, locus YML094W, strain GIM5, stronger effect = lower value 1.03 | S. cerevisiae deletion strains, locus YMR219W, strain ESC1, stronger effect = lower value 1 | S. cerevisiae deletion strains, locus YMR263W, strain SAP30, stronger effect = lower value 0.971 | S. cerevisiae deletion strains, locus YMR307W, strain GAS1, stronger effect = lower value 0.959 | S. cerevisiae deletion strains, locus YNL153C, strain GIM3, stronger effect = lower value 0.987 | S. cerevisiae deletion strains, locus YNL298W, strain CLA4 (second series), stronger effect = lower value 0.962 | S. cerevisiae deletion strains, locus YNL322C, strain KRE1, stronger effect = lower value 1 | S. cerevisiae deletion strains, locus YNR030W, strain Alg12, stronger effect = lower value 0.996 | S. cerevisiae deletion strains, locus YPL055C, strain LGE1, stronger effect = lower value 0.894 | S. cerevisiae deletion strains, locus YPL241C, strain CIN2, stronger effect = lower value 1.01 | S. cerevisiae deletion strains, locus YPR135W, strain CTF4, stronger effect = lower value 0.93 | S. cerevisiae strains, strain wild type, stronger effect = lower value 0.99
